Data: the supplement of paper PMC10849652
Targets with a hit are over-represented here; the source holds about 8,800 in all. About 0.5% of all pairs of compound and target were hits.

Experiments:
Assay in all cases: log2 fold change, soluble protein after heating vs DMSO (PISA); higher = thermal stabilisation; K562 lysate, 10 uM; active = over 0.2 and 3.5 SD of the protein, either way, in both replicates (recomputed)
alvocidib = compound: CN1CC[C@H](c2c(O)cc(O)c3c(=O)cc(-c4ccccc4Cl)oc23)[C@H](O)C1 [alvocidib]
Method in brief: (§1)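 Quantification was by TMTpro 16plex LC-MS/MS with equalised channel sums, applied to the supernatant after 21,000xg for 90 min. Samples were crude K562 extract at 1 mg/mL protein in PBS pH 7.4 with 1 mM MgCl2, treated with 10 μM compound for 30 min, heated for 3 min across 48°C-58°C, pooled and brought to 0.5% NP-40 at 4°C. Values are log-two fold changes in thermal stability relative to solvent controls, from duplicates.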

Tubastatin A = compound: CN1CCc2c(c3ccccc3n2Cc2ccc(C(=O)NO)cc2)C1 [Tubastatin A]
Method in brief: as §1

[1] = compound: CNC(=O)C1=CC=CC=C1NC2=NC(=NC=C2Cl)NC3=C(C=C(C=C3)N4CCOCC4)OC
Method in brief: as §1

defactinib = compound: CNC(=O)c1ccc(Nc2ncc(C(F)(F)F)c(NCc3nccnc3N(C)S(C)(=O)=O)n2)cc1 [defactinib]
Method in brief: as §1

[2] = compound: CNc1nc(-c2ccc3c(N)n[nH]c3c2)cc(N2C[C@@H](C(=O)NC3CCCCC3)CC[C@H]2C)n1
Method in brief: as §1

encorafenib = compound: COC(=O)N[C@@H](C)CNc1nccc(-c2cn(C(C)C)nc2-c2cc(Cl)cc(NS(C)(=O)=O)c2F)n1 [encorafenib]
Method in brief: as §1

[3] = compound: COC(=O)[C@H](CCSC)NC(=O)C1=C(C=C(C=C1)NC[C@H](CS)N)C2=CC=CC=C2
Method in brief: as §1

[4] = compound: COc1cc2nc(-c3cc(F)ccc3O)nc(N[C@@H]3CNC[C@H]3C(C)(C)O)c2cc1OC
Method in brief: as §1

lapatinib = compound: CS(=O)(=O)CCNCc1ccc(-c2ccc3ncnc(Nc4ccc(OCc5cccc(F)c5)c(Cl)c4)c3c2)o1 [lapatinib]
Method in brief: as §1

pictilisib = compound: CS(=O)(=O)N1CCN(Cc2cc3nc(-c4cccc5[nH]ncc45)nc(N4CCOCC4)c3s2)CC1 [pictilisib]
Method in brief: as §1

crizotinib = compound: C[C@@H](Oc1cc(-c2cnn(C3CCNCC3)c2)cnc1N)c1c(Cl)ccc(F)c1Cl [crizotinib]
Method in brief: as §1

[5] = compound: C[C@H](C1=CC=C(C=C1)C(=O)NC2=C3C=CNC3=NC=C2)N
Method in brief: as §1

duvelisib = compound: C[C@H](Nc1ncnc2nc[nH]c12)c1cc2cccc(Cl)c2c(=O)n1-c1ccccc1 [duvelisib]
Method in brief: as §1

gandotinib = compound: Cc1cc(Nc2cc(CN3CCOCC3)c3nc(C)c(Cc4ccc(Cl)cc4F)n3n2)n[nH]1 [gandotinib]
Method in brief: as §1

tozasertib = compound: Cc1cc(Nc2cc(N3CCN(C)CC3)nc(Sc3ccc(NC(=O)C4CC4)cc3)n2)n[nH]1 [tozasertib]
Method in brief: as §1

doramapimod = compound: Cc1ccc(-n2nc(C(C)(C)C)cc2NC(=O)Nc2ccc(OCCN3CCOCC3)c3ccccc23)cc1 [doramapimod]
Method in brief: as §1

bafetinib = compound: Cc1ccc(NC(=O)c2ccc(CN3CC[C@H](N(C)C)C3)c(C(F)(F)F)c2)cc1Nc1nccc(-c2cncnc2)n1 [bafetinib]
Method in brief: as §1

[6] = compound: Cc1cccc(CC(=O)N2CCc3c2ccc(-c2cn(C)c4ncnc(N)c24)c3F)n1
Method in brief: as §1

alisertib = compound: COc1cc(Nc2ncc3c(n2)-c2ccc(Cl)cc2C(c2c(F)cccc2OC)=NC3)ccc1C(=O)O [alisertib]
Method in brief: as §1

gefitinib = compound: COc1cc2ncnc(Nc3ccc(F)c(Cl)c3)c2cc1OCCCN1CCOCC1 [gefitinib]
Method in brief: as §1

Measured: log2 fold change

NR2C2 isoform 2 (UniProt P49116)
inactive: alvocidib 0.075 | Tubastatin A -0.045 | [1] -0.03 | defactinib 0.058 | [2] 0.1 | encorafenib -0.002 | [3] -0.022 | [4] -0.002 | lapatinib -0.014 | pictilisib -0.025 | crizotinib -0.004 | [5] 0.064 | duvelisib -0.014 | gandotinib -0.079 | tozasertib -0.005 | doramapimod -0.004 | bafetinib 0.145 | [6] -0.025

NR2F2 (UniProt P24468)
inactive: alvocidib -0.053 | Tubastatin A -0.154 | [1] 0.056 | [2] -0.047 | alisertib 0.072 | [4] 0.012 | gefitinib -0.077 | lapatinib 0.06 | pictilisib 0.072 | crizotinib -0.022 | [5] -0.163 | duvelisib -0.046 | gandotinib -0.153 | doramapimod -0.005 | bafetinib 0.037 | [6] -0.023

NDUFAF5 (UniProt Q5TEU4)
Sequence of UniProt Q5TEU4 (Q5TEU4 whole entry, looked up): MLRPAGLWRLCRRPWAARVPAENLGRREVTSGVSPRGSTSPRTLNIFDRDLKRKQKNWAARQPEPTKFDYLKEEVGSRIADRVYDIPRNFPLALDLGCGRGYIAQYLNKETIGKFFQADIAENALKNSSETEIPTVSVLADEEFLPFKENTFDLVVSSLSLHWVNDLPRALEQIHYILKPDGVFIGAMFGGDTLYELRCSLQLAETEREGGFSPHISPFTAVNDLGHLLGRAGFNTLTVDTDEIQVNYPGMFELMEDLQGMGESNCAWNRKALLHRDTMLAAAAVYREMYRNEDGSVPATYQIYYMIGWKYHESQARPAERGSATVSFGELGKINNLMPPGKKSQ
active: duvelisib -0.286
inactive: alvocidib -0.004 | Tubastatin A 0.12 | [1] -0.068 | defactinib -0.047 | [2] 0.175 | encorafenib 0.18 | [3] -0.065 | [4] -0.033 | lapatinib 0.002 | pictilisib -0.02 | crizotinib -0.044 | [5] -0.212 | gandotinib 0.026 | tozasertib 0.068 | doramapimod 0.129 | bafetinib -0.019 | [6] -0.061

PARD3B (UniProt Q8TEW8)
inactive: alvocidib -0.125 | [1] 0.005 | [2] 0.093 | [5] -0.197 | duvelisib 0.024 | gandotinib 0.074 | [6] 0.042

NUB1 isoform 2 (UniProt Q9Y5A7)
inactive: crizotinib 0.015 | doramapimod 0.063

MT-ATP8 (UniProt P03928)
inactive: alvocidib 0.044 | Tubastatin A 0.072 | [1] 0.08 | defactinib 0.017 | encorafenib -0.071 | [3] -0.139 | alisertib -0.017 | [4] -0.078 | gefitinib -0.081 | lapatinib 0.024 | pictilisib -0.002 | crizotinib -0.121 | gandotinib -0.054 | tozasertib -0.078 | doramapimod 0.011 | bafetinib -0.087 | [6] -0.107
active: [5] 0.402

NFAT5 isoform 4 (UniProt O94916)
Sequence of UniProt O94916 (O94916 whole entry, looked up): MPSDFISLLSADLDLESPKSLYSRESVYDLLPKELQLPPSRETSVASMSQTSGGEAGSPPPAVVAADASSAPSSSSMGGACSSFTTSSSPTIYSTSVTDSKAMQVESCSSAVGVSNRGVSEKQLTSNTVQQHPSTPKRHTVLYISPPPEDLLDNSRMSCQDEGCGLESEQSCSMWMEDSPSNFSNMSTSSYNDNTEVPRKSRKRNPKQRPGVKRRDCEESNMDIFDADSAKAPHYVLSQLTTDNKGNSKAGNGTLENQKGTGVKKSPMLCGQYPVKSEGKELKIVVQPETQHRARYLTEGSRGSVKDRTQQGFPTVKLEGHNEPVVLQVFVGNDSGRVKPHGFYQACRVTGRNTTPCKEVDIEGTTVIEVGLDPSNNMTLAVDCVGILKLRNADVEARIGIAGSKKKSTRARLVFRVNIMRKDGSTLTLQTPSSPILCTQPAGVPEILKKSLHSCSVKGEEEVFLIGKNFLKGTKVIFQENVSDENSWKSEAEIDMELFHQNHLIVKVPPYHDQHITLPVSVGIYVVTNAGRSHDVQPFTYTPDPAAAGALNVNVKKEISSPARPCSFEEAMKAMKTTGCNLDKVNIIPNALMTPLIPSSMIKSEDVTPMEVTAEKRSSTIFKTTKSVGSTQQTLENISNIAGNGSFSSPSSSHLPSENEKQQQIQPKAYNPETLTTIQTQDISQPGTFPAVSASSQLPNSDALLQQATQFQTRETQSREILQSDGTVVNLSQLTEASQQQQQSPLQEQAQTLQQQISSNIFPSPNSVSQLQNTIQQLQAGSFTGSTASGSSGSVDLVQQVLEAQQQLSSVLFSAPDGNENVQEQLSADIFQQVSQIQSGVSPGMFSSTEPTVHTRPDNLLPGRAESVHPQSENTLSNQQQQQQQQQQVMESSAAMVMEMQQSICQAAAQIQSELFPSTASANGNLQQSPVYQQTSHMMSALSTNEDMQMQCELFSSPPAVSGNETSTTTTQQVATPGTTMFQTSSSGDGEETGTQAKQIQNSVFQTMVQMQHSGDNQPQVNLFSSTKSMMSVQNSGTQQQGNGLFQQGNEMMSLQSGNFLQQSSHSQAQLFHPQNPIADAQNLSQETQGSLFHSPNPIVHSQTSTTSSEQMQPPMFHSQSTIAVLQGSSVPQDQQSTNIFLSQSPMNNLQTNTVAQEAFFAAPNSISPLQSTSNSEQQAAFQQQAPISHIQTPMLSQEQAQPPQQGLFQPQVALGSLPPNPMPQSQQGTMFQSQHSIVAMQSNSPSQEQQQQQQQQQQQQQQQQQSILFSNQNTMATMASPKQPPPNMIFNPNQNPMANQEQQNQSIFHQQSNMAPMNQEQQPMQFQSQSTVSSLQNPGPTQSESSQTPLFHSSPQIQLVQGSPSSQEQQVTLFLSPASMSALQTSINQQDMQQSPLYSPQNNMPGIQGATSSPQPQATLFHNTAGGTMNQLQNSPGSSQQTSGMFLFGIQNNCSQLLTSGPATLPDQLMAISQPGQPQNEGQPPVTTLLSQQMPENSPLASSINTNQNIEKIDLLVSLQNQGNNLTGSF
inactive: pictilisib -0.138 | crizotinib -0.028 | doramapimod -0.158 | bafetinib -0.053

MYLK (UniProt Q15746)
inactive: alvocidib 0.097 | defactinib 0.128 | encorafenib 0.154 | [3] -0.008 | alisertib -0.001 | [4] -0.109 | gefitinib 0.071 | lapatinib -0.006 | pictilisib 0.015 | crizotinib 0.082 | [5] -0.181 | gandotinib 0.033 | tozasertib 0.114 | [6] -0.047
active: doramapimod 0.611 | bafetinib 0.712

NUDT5 (UniProt C9JYY9)
inactive: [1] 0.026 | encorafenib 0.066 | [3] -0.029 | alisertib -0.092 | gefitinib -0.075 | tozasertib 0.004

P2RY1 (UniProt P47900)
Sequence of UniProt P47900 (P47900 whole entry, looked up): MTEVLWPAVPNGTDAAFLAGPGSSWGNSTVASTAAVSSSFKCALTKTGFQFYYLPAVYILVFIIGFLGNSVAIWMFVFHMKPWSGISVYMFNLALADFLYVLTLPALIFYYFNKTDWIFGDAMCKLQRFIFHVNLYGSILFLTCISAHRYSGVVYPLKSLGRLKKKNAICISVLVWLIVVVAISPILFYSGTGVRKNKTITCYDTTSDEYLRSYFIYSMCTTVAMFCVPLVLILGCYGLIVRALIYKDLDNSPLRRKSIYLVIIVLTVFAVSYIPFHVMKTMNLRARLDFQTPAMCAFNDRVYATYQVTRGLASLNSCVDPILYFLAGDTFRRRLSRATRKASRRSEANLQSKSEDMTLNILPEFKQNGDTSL
inactive: alvocidib -0.025 | Tubastatin A 0.06 | [1] -0.077 | [2] -0.013 | encorafenib 0.054 | [3] 0.057 | [4] -0.068 | lapatinib -0.091 | [5] -0.02 | duvelisib 0.092 | gandotinib 0.012 | tozasertib 0.1 | bafetinib 0.021 | [6] 0.007
active: pictilisib -0.444

NOCT (UniProt Q9UK39)
Sequence of UniProt Q9UK39 (Q9UK39 whole entry, looked up): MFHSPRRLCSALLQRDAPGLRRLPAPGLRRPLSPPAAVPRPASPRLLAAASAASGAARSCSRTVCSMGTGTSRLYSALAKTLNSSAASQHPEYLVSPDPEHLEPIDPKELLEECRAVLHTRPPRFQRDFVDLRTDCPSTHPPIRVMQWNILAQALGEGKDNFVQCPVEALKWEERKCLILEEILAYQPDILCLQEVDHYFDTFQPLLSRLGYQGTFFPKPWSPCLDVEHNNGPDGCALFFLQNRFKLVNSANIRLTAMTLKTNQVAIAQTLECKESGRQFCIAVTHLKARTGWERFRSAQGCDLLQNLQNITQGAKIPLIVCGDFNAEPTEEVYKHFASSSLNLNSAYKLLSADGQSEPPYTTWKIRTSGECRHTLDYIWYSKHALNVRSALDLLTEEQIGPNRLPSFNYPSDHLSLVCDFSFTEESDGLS
inactive: Tubastatin A 0.012 | [1] 0.159 | [2] 0.042 | encorafenib 0.046 | [3] -0.01 | alisertib 0.009 | [4] -0.144 | gefitinib -0.088 | lapatinib -0.025 | crizotinib 0.024 | duvelisib 0.039 | tozasertib 0.111 | doramapimod 0.063

NFATC4 isoform 2 (UniProt Q14934)
Sequence of UniProt Q14934 (Q14934 whole entry, looked up): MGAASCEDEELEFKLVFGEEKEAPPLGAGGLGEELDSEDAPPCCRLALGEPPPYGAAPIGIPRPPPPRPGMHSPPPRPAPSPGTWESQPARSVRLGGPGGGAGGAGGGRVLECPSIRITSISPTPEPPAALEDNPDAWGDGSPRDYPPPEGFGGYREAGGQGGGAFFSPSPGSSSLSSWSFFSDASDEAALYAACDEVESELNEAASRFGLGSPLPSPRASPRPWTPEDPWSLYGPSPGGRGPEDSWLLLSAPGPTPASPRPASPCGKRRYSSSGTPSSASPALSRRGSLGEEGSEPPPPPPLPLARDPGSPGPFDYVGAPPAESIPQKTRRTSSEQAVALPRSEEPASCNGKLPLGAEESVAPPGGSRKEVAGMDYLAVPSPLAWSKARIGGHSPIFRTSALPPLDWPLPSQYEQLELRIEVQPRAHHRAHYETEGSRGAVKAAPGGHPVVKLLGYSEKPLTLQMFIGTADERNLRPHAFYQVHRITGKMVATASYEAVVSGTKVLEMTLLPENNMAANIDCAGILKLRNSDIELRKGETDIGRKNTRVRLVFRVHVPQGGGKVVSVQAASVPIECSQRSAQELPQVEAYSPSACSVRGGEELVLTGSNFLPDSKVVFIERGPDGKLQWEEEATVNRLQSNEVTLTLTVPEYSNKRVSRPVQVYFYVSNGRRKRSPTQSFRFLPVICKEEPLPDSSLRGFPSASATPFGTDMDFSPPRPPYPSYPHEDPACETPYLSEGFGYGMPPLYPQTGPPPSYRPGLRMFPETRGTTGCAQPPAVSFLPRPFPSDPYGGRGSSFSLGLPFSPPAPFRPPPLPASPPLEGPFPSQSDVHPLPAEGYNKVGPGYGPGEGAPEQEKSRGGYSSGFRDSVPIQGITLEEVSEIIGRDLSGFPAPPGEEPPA
inactive: alvocidib -0.062 | defactinib -0.12 | [2] 0.023 | encorafenib 0.011 | [3] -0.032 | alisertib 0.048 | [4] 0.244 | gefitinib 0.132 | lapatinib 0.039 | pictilisib 0.003 | crizotinib -0.132 | [5] -0.187 | duvelisib -0.006 | gandotinib 0.04 | tozasertib 0.084 | doramapimod 0.026 | bafetinib -0.305 | [6] 0.192

MYBL2 (UniProt P10244)
Sequence of UniProt P10244 (P10244 whole entry, looked up): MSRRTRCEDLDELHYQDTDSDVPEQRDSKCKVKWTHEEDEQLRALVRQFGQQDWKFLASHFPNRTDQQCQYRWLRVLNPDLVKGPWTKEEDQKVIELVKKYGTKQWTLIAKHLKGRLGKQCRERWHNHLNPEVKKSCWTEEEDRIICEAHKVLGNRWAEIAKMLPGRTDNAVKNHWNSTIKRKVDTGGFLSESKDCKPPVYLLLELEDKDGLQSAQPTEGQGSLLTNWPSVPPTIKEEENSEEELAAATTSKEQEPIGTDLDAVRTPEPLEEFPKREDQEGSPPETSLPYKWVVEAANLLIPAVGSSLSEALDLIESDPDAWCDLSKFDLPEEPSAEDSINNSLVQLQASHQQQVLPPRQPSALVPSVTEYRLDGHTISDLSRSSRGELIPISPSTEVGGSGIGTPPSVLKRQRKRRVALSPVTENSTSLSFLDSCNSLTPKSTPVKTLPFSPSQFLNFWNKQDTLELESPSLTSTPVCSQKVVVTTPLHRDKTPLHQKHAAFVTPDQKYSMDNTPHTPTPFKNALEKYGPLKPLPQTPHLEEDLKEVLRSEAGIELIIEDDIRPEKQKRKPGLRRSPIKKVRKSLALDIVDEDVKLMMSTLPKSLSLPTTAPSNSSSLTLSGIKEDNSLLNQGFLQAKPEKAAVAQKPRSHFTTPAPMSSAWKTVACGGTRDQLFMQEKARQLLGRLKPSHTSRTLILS
inactive: alvocidib 0 | Tubastatin A -0.15 | [1] 0.045 | defactinib 0.113 | [2] -0.016 | encorafenib 0.088 | [3] -0.023 | crizotinib -0.018 | [5] 0.181 | duvelisib -0.011 | gandotinib -0.286 | tozasertib 0.001 | doramapimod 0.017 | [6] -0.184

MYO10 (UniProt Q9HD67)
inactive: alvocidib 0.048 | Tubastatin A 0.211 | [1] -0.012 | defactinib -0.106 | alisertib 0.021 | gefitinib 0.087 | pictilisib 0.076 | crizotinib -0.042 | gandotinib -0.016 | doramapimod -0.321 | bafetinib -0.456 | [6] -0.029
active: [5] 0.696

PANK2 (UniProt Q9BZ23)
Sequence of UniProt Q9BZ23 (Q9BZ23 whole entry, looked up): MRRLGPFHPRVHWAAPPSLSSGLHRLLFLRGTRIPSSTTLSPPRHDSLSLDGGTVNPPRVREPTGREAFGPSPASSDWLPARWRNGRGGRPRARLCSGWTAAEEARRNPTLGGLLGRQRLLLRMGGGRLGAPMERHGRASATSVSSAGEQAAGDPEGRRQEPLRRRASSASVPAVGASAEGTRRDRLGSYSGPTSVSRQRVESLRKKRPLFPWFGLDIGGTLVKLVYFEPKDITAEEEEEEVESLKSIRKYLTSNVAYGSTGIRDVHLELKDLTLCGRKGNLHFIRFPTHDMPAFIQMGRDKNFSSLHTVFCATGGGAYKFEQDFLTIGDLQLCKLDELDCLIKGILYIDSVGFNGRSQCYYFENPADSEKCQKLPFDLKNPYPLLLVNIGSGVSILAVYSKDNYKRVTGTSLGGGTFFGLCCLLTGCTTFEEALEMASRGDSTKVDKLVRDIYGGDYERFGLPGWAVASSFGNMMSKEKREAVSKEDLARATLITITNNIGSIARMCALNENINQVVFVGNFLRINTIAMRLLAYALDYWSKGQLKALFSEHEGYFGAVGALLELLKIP
inactive: alvocidib 0.057 | Tubastatin A 0.108 | defactinib 0.023 | [2] 0 | encorafenib -0.01 | [3] 0.014 | [4] -0.046 | gefitinib -0.233 | lapatinib 0.079 | pictilisib 0.143 | crizotinib -0.073 | [5] -0.023 | duvelisib -0.126 | gandotinib 0.077 | tozasertib 0.008 | doramapimod -0.008 | bafetinib -0.029 | [6] 0.095
active: alisertib 0.35

NSUN7 (UniProt Q8NE18)
inactive: alvocidib -0.191 | Tubastatin A 0.176 | [1] -0.001 | defactinib -0.035 | encorafenib 0.21 | [3] -0.026 | [4] -0.006 | lapatinib -0.094 | pictilisib -0.001 | crizotinib -0.374 | [5] -0.039 | gandotinib 0.022 | tozasertib 0.152 | doramapimod 0.045 | bafetinib 0.285 | [6] 0.125

NR3C1 isoform 3 (UniProt P04150)
inactive: alvocidib -0.004 | Tubastatin A -0.088 | [1] 0.048 | defactinib 0.021 | [2] -0.093 | encorafenib 0.05 | [3] 0.029 | alisertib 0.045 | [4] -0.001 | gefitinib 0.013 | pictilisib -0.26 | crizotinib 0.012 | [5] 0.057 | duvelisib 0.046 | gandotinib -0.091 | tozasertib 0.012 | doramapimod -0.005 | bafetinib -0.027 | [6] 0.073

PAGE2B (UniProt Q5JRK9)
Sequence of UniProt Q5JRK9 (Q5JRK9 whole entry, looked up): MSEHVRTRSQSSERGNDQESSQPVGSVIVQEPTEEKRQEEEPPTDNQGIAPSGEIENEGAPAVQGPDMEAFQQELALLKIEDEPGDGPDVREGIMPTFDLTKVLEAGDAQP
inactive: alvocidib 0.059 | Tubastatin A 0.175 | [1] 0.097 | defactinib 0.253 | [2] 0.072 | encorafenib 0.089 | [3] -0.001 | alisertib 0.053 | [4] -0.091 | gefitinib -0.051 | lapatinib 0.216 | crizotinib 0.051 | [5] 0.267 | duvelisib 0.011 | gandotinib -0.115 | tozasertib -0.017 | doramapimod 0.025 | [6] -0.097

MYO9A isoform 4 (UniProt B2RTY4)
inactive: alvocidib 0.034 | Tubastatin A -0.077 | [1] -0.013 | defactinib -0.026 | [2] 0.015 | alisertib -0.035 | [4] 0.04 | gefitinib 0.009 | lapatinib -0.027 | pictilisib 0.022 | crizotinib -0.03 | [5] -0.014 | duvelisib -0.019 | gandotinib -0.044 | doramapimod 0.005 | bafetinib -0.103 | [6] 0.036

NSA2 (UniProt O95478)
inactive: alvocidib -0.291 | Tubastatin A -0.181 | [1] -0.017 | defactinib 0.058 | [2] 0.066 | encorafenib -0.184 | [3] -0.086 | alisertib -0.14 | [4] -0.012 | gefitinib 0.056 | lapatinib 0.014 | pictilisib -0.088 | [5] -0.036 | duvelisib -0.055 | gandotinib 0.159 | tozasertib -0.086 | bafetinib 0.064 | [6] 0.221
